Measurements taken from the supplement of paper PMC9254222.
In all, about 1,100 compounds were measured (“Wnt reporter firefly/Renilla luciferase ratio relative to plate median”: median about 1.1, highest 2% from about 1.6 on). This excerpt belongs to a sample that is enriched for the highest values.

System: HEK293T (UBE3A T485A transfected, BAR Wnt reporter)
Assay: Wnt reporter firefly/Renilla luciferase ratio relative to plate median (fold (linear ratio)); higher = more Wnt/beta-catenin reporter activation
Conditions: 24 h
Procedure, shortened: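 HEK293T cells carrying a transfected BAR firefly luciferase Wnt reporter, TK-Renilla and an expression plasmid were exposed to chemicals at 0.01–100 uM for 24 h, with dosing four hours after transfection. Readout used Dual-Glo luciferase. The firefly/Renilla ratio defined Wnt activity and raw Renilla defined cell health, each median-centred per plate. Figures are means of four biological replicates.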

Compound	Wnt reporter firefly/Renilla luciferase ratio (concentration: 0.1 uM)	Wnt reporter firefly/Renilla luciferase ratio (concentration: 1 uM)	Wnt reporter firefly/Renilla luciferase ratio (concentration: 10 uM)	Wnt reporter firefly/Renilla luciferase ratio (concentration: 100 uM)	Wnt reporter firefly/Renilla luciferase ratio (concentration: 0.01 uM)
CCc1ccc(CCOc2ccc(CC3SC(=O)NC3=O)cc2)nc1.Cl (configuration not stated) [Pioglitazone hydrochloride]	0.94	0.896	0.903	1.1	
O=C(OCCCCCCOC(=O)c1ccccc1)c1ccccc1 [Hexane-1,6-diyl dibenzoate]	0.955	0.846	1.01	1.37	
O=c1ccn(C2OC(COP(=O)(O)OP(=O)(O)OP(=O)(O)O)C(O)C2O)c(=O)[nH]1 (configuration not stated)	1.13	1.15	1.07	1.94	1.43
CCCCCCCCOC(=O)c1cc(O)c(O)c(O)c1 [Octyl gallate]	1.25	1.3	0.702	0.614	
CC(C)(O)c1ccc(CNC(=O)c2cccnc2Oc2ccc(F)cc2)cc1	0.96	1.05	1.22	0.695	
O=C(OCCOCCOC(=O)c1ccccc1)c1ccccc1 [Diethylene glycol dibenzoate]	1.08	1.16	1.34	1.44	
OCC(O)CO [Glycerol]	1.1	0.905	1.05	1.04	
CCCCCCCCCCCCOS(=O)(=O)[O-].[Na+] [Sodium dodecyl sulfate]	1.32	0.99	1.05	0.875	
CCCCc1ccc2c(n1)[C@@H](c1ccc(OC)cc1C[C@H](C)C(=O)[O-])[C@H](C(=O)[O-])[C@H]2c1ccc2c(c1)OCO2.[Na+].[Na+]	1.37	1.08	1.18	0.429	
Cc1oc2c(NC(=O)c3c(Cl)cccc3Cl)cccc2c1C(C)(C)O	1.01	1.14	0.7		
CCCCCCCCCCCCCCCCOS(=O)(=O)[O-].[Na+] [Sodium hexyldecyl sulfate]	0.784	1.09	0.931	1.7	
O=C(CCCCCCC(=O)Nc1ccccc1)NO [Vorinostat (SAHA)]	1.23	1.05	3.08		1.33
O=C(CCCN1CCC(O)(c2ccc(Cl)cc2)CC1)c1ccc(F)cc1 [Haloperidol]	1.01	0.984	0.916	0.572	
C=C(C)C(=O)OCCC(F)(F)C(F)(F)C(F)(F)C(F)(F)C(F)(F)C(F)(F)F [Tridecafluorohexylethyl methacrylate]	1.03	1.12	1.06	1.16	
CCN(Cc1c(F)cccc1Cl)c1c([N+](=O)[O-])cc(C(F)(F)F)cc1[N+](=O)[O-] [Flumetralin]	1.65	1.11	0.843	0.851	1.23
CCCc1ccccc1 [Propylbenzene]	0.987	0.856	0.88	1.43	
CCCCCCC(=O)O [Heptanoic acid]	1.02	1.15	1.07	0.917	
CCC(C)c1ccccc1O (configuration not stated) [2-(Butan-2-yl)phenol]	1.19	0.977	0.947	1.14	
CCCCCCCC[Si](OCC)(OCC)OCC [Triethoxyoctylsilane]	1.15	0.902	1.05	1.38	
